# Inconclusive results are not listed. Where a call stands in place of a potency, no number is given. Calls of active or inactive are those of the source. Unless noted, calls follow the shape of the dose curve; as a rule, active = well fitted curve in the direction sought with a large enough effect; inconclusive = small, poorly fitted or top-dose-only effect, or another doubt; inactive = no such curve, though single readings can be large; an effect the other way counts as inactive or inconclusive.
# How the values were obtained:
# [1] = target: Flap endonuclease 1 (Homo sapiens) (UniProt P39748); assay: qHTS Validation Assay for the Inhibitors of Human Flap endonuclease 1 (FEN1) (AID 488816)
# Method in brief: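 Steps: add FEN1 (10 nM reagent) or buffer only; pin compounds; hold 15 min at room temperature; start with substrate, 50 nM final; read at 0 and 15 min; correct, normalize and fit a four-parameter Hill curve.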
# [2] = target: M-phase phosphoprotein 8 (Homo sapiens) (UniProt Q99549); assay: qHTS Validation Assay for Inhibitors for MPP8 Chromodomain Interactions with Methylated Histone Tails (AID 488949); also: top concentration of the series differs between compounds; nearly all actives have a fitted effect of over 55% in size
# Method in brief: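 MPP8 (50 nM) was pre-bound to 50 nM biotinylated H3(1-18)K9me3 peptide in PBS pH 7.4 with 0.01% Tween-20. Compounds were then added for 30 min at room temperature, and complex disruption was read by AlphaScreen with streptavidin donor and nickel-chelate acceptor beads.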
# [3] = target: Methanococcus maripaludis chaperonin (MmCpn) (UniProt Q6LX38); assay: High-Throughput Screening for Modulators of Cytosolic Chaperonin Activity: MmCpn Primary Screen (AID 488978);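 also: 50 nM MmCpn enzyme hydrolysing 30 µM ATP at 37 °C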
# Method in brief: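 MmCpn at 50 nM final was preincubated 5 min at RT with compound. ATP was then added at 30 uM final for 10 min at 37 C. ADP formed was detected by Transcreener HTRF (665/590 nm).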
# [4] = target: Transient receptor potential cation channel subfamily V member 1 (Homo sapiens) (UniProt Q8NER1); assay: HTS Assay for Compounds that Act as Enhancers of the Vanilloid Receptor 1 (AID 488979)
# Method in brief: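 TRPV1-expressing cells loaded with Fluo-8 calcium dye; compounds added and calcium influx read kinetically for 3 min (agonist phase), then capsaicin at EC20 added and read 2 min more for enhancement. Fluorescence ex 480/em 520 nm.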
# [5] = target: D(1A) dopamine receptor (Homo sapiens) (UniProt P21728); assay: HTS Assay for Allosteric Agonists of the Human D1 Dopamine Receptor: Primary Screen for Agonists (AID 488981)
# Method in brief: (§1)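 Tetracycline-induced HEK293 T-REx cells force-coupled to calcium signalling were incubated overnight at 30 C and dye-loaded at room temperature. Calcium flux over 180 s after compound addition flagged agonists; a further 180 s read after EC20 dopamine flagged potentiators.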
# [6] = target: D(1A) dopamine receptor (Homo sapiens) (UniProt P21728); assay: HTS Assay for Allosteric Agonists of the Human D1 Dopamine Receptor: Primary Screen for Potentiators (AID 488982); also: potency is read from the fitted curve at half-maximal effect
# Method in brief: as §1
# [7] = target: D(1A) dopamine receptor (Homo sapiens) (UniProt P21728); assay: HTS Assay for Allosteric Agonists of the Human D1 Dopamine Receptor: Primary Screen for Antagonists (AID 488983);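 also: calcium flux response to an EC80 dopamine challenge measured with no-wash dye; nearly all actives have a fitted effect of over 65% in size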
# Method in brief: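 Calcium-flux read-out in inducible HEK293 T-REx cells expressing D1, dye-loaded 30–90 min at room temperature. Kinetic reads: 180 s after compound (agonist phase), then 180 s after an EC80 dopamine challenge.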
# [8] = target: ATPase family AAA domain-containing protein 5 (Homo sapiens) (UniProt Q96QE3); assay: Validation screen for small molecules that inhibit ELG1-dependent DNA repair in human embryonic kidney (HEK293T) cells expressing luciferase-tagged ELG1 (AID 493107);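 also: series mostly up to about 46 µM; inhibitors lower the ELG1-luciferase luminescence signal; nearly all actives have a fitted effect of over 70% in size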
# Method in brief: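 Luciferase read-out, ONE-Glo, 30 min at room temperature, follows 16 h co-exposure at 37 C of compound and the DNA-damaging agent 5-fluorouridine. Cells: HEK293T with ELG1-luciferase fusion, 2,000 per well, DMSO as vehicle.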
# [9] = target: Thyrotropin-releasing hormone receptor (Homo sapiens) (UniProt P34981); assay: qHTS for Small Molecule Agonists and Allosteric Enhancers of Human TRH Receptor: Validation Screen for Agonists (AID 493127;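 active = calcium activation more than 3 SD above the typical response in the agonist read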;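 also: intracellular calcium rise by fluo-8 fluorescence before TRH EC20 addition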); details: TRH receptor agonist cell assay; at 2 µM; stronger effect = higher value
# Method in brief: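 Compound-evoked intracellular calcium release in fluo-8-loaded TRHR cells, read kinetically on FDSS (Ex 480/Em 530, 1 s/cycle) after 23 nL pintool transfer. Agonist phase preceded 10 nM TRH EC20 addition.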
# [10] = qHTS for Inhibitors of Cell Surface uPA Generation: Validation Assay (AID 493164);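 also: RAW 264.7 macrophage cells exposed to compound for 18 h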
# Method in brief: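 ATP-Lite luminescence read-out: ATP remains high when uPA activity-dependent LF translocation into the cytoplasm is blocked. RAW 264.7 cells, 18 h compound exposure at 37 C; 7-point titration, 2.45 nM to 38.3 uM final.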
# [11] = target: Galactokinase (Homo sapiens) (UniProt P51570); assay: qHTS Validation Assay for Inhibitors of Human Galactokinase (GALK) (AID 493189)
# Method in brief: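 GALK (5 nM) with 35 uM ATP and 100 uM galactose in HEPES pH 8.0 with MgCl2, NaCl, DTT and BSA. Reaction ran 1 h at room temperature. Residual ATP read by Kinase-Glo Plus luminescence.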
# [12] = Validation screen for small molecules that induce DNA re-replication in SW480 colon adenocarcinoma cells (AID 504364)
# Method in brief: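 Image-based DNA content read-out: Hoechst stain 40 min, total nuclear fluorescence intensity (ex 405 nm, em 500-530 nm) after 48 h compound exposure of 250 SW480 cells/well at 37 C, 5% CO2, versus DMSO vehicle.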
# [13] = target: Peptidyl-prolyl cis-trans isomerase NIMA-interacting 1 (Homo sapiens) (UniProt Q13526); assay: qHTS Validation Assay to Find Inhibitors of Pin1 (AID 504536; active = well fitted inhibition curve with a large enough effect in the polarisation, with a control signal flat, not every such curve was filed as active; the % refers to the polarisation)
# Method in brief: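 Fluorescence polarization competition: compounds (titration) displace HiFluor-488-labeled Pin1-1b peptide from Pin1 (0.3 uM final) in pH 7.5 HEPES buffer with DTT, 10 min at room temperature; %Activity normalized to no-enzyme wells, curves fitted.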
# [14] = target: Phosphoglycerate kinase, glycosomal (Trypanosoma brucei brucei) (UniProt P07378); assay: qHTS Validation Assay to Find Inhibitors of Phosphoglycerate Kinase (AID 504547)
# Method in brief: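 In TEA buffer (100mM, pH 7.6) containing 5mM MgCl2 and 0.01% Tween-20, the GAPDH-coupled PGK reaction proceeded for 60 minutes at room temperature before a single luminescence reading using Kinase-Glo Plus.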
# [15] = target: phosphoglycerate mutase (Leishmania major) (UniProt Q4Q090); assay: qHTS Validation Assay to Find Inhibitors of Phosphoglycerate Mutase (AID 504548); also: series mostly up to about 58 µM
# Method in brief: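 Luminescent end-point read-out via Kinase-GloPlus after a 10-minute development. Reaction: 1.25nM Leishmania major PGAM with substrate and compound, 45 minutes at room temperature in TEA buffer (pH 7.6) with MgCl2 and Tween-20.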
# [16] = Inducers of the Endoplasmic Reticulum Stress Response (ERSR) in human glioma: Validation (AID 504836)
# Method in brief: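 Stably transfected U87-MG human glioma cells carrying a GRP78-based luminescent sensor were seeded at 1000 cells/well, pin-dosed with compounds and incubated 16 h. Luciferase reagent was then added, and end-point luminescence was read after 10 min at room temperature.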
# [17] = target: Ubiquitin carboxyl-terminal hydrolase 1 (Homo sapiens) (UniProt O94782); assay: Inhibitors of USP1/UAF1: Pilot qHTS (AID 504865);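 also: rhodamine fluorescence freed from ubiquitin-rhodamine substrate followed over time; top concentration of the series differs between compounds; nearly all actives have a fitted effect of over 35% in size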
# Method in brief: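 USP1/UAF1 complex at 1 nM preincubated 15 min at room temperature with compound, then Ub-Rho substrate added at 150 nM final. Fluorescence (480/540 nm) read kinetically in 50 mM HEPES pH 7.8, 0.5 mM EDTA, 1 mM TCEP, 0.1 mg/ml BSA, 0.01% Tween-20.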
# [18] = target: Chromobox protein homolog 1 (Homo sapiens) (UniProt P83916); assay: qHTS Validation Assay for Inhibitors of HP1-beta Chromodomain Interactions with Methylated Histone Tails (AID 488953);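 also: loss of AlphaScreen luminescence from HP1-beta binding biotinylated H3K9me3 peptide; series mostly up to about 110 µM; nearly all actives have a fitted effect of over 50% in size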
# Method in brief: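 AlphaScreen proximity signal from streptavidin donor and nickel chelate acceptor beads (final 10 ug/mL) after 30 min dark incubation. Compounds had 30 min at room temperature with preformed complex of 50 nM HP1-beta and 50 nM b-H3(1-18)K9me3 in PBS pH 7.4 with 0.01% Tween-20.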
# [19] = Nrf2 qHTS screen for inhibitors: Validation (AID 493153; active = well fitted inhibition curve with a large enough effect in the main read-out, with a control signal flat, not every such curve was filed as active); details: Potency: luciferase luminescence; viability change: measured here: cytotoxicity max response
# Method in brief: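 Concentration-response on A549 ARE_Fluc reporter cells exposed 18-24 h at 37 C, 5% CO2. Cytotoxicity read first by CellTiter-Fluor fluorescence (Ex 405/Em 525), then Nrf2 inhibition by BugLite luminescence after 15 min.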
# [20] = target: ATP-dependent 6-phosphofructokinase (Trypanosoma brucei brucei) (UniProt O15648); assay: qHTS Assay to Find Inhibitors of T. brucei phosphofructokinase: hit validation (AID 492961);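 also: luminescence reports ADP formed as PFK phosphorylates fructose-6-phosphate with ATP; series mostly up to about 51 µM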
# Method in brief: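 Percent activity derived from corrected luminescence, normalized between 0x and 1x enzyme controls, then fitted to concentration-response curves. Conditions: 1.25 nM PFK, 0.1 mM ATP, 0.5 mM F6P, 45 min RT.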
# Chain of ATPase family AAA domain-containing protein 5 (Homo sapiens) (Q96QE3 whole entry, looked up, the tested form may be a part): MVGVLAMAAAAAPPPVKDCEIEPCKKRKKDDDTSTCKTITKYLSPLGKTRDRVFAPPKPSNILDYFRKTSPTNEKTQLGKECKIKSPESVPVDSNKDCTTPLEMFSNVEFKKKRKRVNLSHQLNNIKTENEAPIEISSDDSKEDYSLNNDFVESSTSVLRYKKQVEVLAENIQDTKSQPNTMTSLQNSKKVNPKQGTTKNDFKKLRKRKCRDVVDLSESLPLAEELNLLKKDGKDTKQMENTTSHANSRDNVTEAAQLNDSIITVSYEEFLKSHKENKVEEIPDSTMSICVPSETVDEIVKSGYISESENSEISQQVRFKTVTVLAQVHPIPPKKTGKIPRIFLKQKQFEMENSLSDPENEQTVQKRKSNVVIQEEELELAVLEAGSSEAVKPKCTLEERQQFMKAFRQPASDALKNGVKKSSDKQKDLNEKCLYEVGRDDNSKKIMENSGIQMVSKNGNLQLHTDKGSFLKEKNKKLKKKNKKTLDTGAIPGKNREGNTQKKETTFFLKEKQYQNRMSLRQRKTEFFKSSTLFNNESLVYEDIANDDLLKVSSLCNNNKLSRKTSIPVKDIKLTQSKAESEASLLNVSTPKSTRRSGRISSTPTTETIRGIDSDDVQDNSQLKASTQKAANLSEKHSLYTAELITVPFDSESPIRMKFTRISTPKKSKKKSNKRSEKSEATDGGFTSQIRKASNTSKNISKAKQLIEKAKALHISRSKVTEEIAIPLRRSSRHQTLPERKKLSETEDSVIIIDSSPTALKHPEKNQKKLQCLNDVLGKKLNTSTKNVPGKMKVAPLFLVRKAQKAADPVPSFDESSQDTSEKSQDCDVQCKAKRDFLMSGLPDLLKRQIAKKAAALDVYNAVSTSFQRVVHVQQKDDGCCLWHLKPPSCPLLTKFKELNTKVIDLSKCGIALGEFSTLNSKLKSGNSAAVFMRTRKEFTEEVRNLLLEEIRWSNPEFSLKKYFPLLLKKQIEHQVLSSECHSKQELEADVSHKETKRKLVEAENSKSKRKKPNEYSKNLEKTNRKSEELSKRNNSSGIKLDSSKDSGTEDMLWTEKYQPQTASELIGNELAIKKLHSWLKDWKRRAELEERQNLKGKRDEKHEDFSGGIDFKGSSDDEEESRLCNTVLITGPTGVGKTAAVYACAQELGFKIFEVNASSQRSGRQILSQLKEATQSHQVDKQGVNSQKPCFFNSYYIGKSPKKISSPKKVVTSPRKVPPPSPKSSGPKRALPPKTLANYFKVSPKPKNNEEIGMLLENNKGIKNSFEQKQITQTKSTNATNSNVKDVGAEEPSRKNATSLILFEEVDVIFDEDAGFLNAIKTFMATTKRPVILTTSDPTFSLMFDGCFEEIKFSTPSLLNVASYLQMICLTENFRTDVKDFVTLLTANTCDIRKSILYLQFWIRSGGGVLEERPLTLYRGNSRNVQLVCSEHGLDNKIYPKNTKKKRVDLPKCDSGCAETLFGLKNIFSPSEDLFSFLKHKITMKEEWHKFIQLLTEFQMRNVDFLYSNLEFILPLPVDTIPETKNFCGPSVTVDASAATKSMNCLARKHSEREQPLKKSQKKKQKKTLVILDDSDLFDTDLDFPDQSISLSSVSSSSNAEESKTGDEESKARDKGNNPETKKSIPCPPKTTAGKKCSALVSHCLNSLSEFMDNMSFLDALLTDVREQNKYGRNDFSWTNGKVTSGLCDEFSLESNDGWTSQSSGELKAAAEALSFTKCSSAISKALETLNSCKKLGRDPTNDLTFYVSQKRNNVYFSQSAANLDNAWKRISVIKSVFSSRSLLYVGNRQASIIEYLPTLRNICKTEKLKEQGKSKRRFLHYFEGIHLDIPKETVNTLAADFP
# Chain of Chromobox protein homolog 1 (Homo sapiens) (P83916 whole entry, looked up): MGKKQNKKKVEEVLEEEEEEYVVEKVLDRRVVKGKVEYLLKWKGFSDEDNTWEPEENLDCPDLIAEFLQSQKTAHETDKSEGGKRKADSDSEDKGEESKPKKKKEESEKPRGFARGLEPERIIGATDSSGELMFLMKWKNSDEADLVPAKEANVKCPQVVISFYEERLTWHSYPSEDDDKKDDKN
# Chain of Peptidyl-prolyl cis-trans isomerase NIMA-interacting 1 (Homo sapiens) (Q13526 whole entry, looked up): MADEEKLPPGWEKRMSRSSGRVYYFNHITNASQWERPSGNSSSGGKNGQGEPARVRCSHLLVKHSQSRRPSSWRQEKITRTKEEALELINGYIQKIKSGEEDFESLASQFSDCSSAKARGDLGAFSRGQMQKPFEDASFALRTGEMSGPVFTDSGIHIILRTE
# Chain of ATP-dependent 6-phosphofructokinase (Trypanosoma brucei brucei) (O15648 whole entry, looked up): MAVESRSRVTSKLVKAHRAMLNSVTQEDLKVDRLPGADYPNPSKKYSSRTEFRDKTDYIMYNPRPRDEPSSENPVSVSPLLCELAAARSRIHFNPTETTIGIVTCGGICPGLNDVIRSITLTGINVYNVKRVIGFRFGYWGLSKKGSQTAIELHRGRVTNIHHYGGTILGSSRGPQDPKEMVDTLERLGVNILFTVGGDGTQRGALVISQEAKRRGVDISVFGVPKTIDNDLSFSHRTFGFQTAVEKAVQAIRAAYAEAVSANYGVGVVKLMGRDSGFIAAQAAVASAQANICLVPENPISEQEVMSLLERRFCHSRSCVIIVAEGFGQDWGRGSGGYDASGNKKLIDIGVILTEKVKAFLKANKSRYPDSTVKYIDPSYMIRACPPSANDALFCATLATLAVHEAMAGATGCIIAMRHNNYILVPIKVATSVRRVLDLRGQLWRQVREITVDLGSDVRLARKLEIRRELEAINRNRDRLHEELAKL
# Chain of Transient receptor potential cation channel subfamily V member 1 (Homo sapiens) (Q8NER1 whole entry, looked up): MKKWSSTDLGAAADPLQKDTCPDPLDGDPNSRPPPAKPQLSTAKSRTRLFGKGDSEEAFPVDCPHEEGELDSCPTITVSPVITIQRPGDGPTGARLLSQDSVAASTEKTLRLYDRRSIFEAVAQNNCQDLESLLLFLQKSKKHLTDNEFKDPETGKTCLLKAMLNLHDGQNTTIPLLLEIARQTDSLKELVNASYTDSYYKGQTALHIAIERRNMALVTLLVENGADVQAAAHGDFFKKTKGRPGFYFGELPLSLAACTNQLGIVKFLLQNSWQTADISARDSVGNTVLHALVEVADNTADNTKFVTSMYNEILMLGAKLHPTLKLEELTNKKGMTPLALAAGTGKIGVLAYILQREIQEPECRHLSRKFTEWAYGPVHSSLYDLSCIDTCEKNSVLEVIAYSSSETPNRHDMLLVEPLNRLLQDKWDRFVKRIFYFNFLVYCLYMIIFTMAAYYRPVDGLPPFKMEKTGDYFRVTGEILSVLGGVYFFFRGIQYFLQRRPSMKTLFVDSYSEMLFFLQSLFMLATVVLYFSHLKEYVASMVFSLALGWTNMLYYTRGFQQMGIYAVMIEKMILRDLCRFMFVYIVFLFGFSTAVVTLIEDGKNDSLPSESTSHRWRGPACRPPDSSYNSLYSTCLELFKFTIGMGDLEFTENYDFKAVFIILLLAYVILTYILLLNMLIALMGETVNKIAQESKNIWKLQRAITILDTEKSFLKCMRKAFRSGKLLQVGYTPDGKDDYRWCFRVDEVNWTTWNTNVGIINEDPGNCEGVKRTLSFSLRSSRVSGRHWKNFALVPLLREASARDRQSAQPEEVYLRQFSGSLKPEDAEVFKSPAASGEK
# Chain of M-phase phosphoprotein 8 (Homo sapiens) (Q99549 whole entry, looked up): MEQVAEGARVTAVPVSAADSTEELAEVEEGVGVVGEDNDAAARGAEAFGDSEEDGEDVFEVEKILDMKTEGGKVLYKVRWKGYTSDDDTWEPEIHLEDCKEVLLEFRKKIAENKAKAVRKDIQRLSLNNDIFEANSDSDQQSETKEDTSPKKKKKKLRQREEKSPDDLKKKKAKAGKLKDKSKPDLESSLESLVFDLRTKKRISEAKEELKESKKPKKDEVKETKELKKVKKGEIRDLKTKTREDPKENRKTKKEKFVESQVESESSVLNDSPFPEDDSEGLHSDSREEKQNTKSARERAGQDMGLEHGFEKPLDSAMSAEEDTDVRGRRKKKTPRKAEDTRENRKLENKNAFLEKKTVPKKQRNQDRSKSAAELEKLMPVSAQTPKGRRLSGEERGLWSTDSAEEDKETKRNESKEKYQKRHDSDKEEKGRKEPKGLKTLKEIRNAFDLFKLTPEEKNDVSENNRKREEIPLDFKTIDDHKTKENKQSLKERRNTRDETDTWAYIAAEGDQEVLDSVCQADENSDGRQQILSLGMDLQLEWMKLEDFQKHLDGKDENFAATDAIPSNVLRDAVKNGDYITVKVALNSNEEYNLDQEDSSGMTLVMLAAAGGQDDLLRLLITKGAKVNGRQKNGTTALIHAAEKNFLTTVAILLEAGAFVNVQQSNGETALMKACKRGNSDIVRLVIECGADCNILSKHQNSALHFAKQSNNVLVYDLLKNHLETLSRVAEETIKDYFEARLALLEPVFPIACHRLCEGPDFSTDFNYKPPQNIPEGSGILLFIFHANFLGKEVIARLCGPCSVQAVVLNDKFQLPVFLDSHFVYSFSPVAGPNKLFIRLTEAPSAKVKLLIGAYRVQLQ
# Chain of phosphoglycerate mutase (Leishmania major) (Q4Q090 1-553): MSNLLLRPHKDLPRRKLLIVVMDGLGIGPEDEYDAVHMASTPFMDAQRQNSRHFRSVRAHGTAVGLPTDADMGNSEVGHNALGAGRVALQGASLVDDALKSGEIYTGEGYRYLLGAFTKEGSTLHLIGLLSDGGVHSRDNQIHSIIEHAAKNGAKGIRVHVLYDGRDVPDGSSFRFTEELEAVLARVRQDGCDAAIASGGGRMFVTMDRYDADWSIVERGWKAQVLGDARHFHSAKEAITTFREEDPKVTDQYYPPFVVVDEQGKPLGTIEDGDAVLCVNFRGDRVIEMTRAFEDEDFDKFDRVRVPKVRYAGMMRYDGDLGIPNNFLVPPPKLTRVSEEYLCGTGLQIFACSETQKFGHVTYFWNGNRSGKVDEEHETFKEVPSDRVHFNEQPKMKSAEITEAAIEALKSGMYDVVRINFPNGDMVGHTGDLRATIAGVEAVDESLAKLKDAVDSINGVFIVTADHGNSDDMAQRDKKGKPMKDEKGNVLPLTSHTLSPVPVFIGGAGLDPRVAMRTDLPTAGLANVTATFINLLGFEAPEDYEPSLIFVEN
compound,measurement,setting,value
c1ccc(C2CC2)c(OCC2=NCCN2)c1,Potency,[1],inactive
same,Potency,[2],inactive
same,outcome,[3],inactive
same,outcome,[4],inactive
same,Potency,[5],inactive
same,Potency,[6],inactive
same,Potency,[7],inactive
same,Potency,[8],inactive
same,activation,[9],0.562% (inactive)
same,outcome,[10],inactive
same,outcome,[11],inactive
same,Potency,[12],inactive
same,Potency,[13],inactive
same,Potency,[14],inactive
same,outcome,[15],inactive
same,outcome,[16],inactive
same,Potency,[17],inactive
CCC1(C2=NCCN2)Cc2ccccc2O1 (centres undefined),Potency,[1],inactive
same,Potency,[2],inactive
same,Potency,[18],inactive
same,outcome,[3],inactive
same,outcome,[4],inactive
same,Potency,[5],inactive
same,Potency,[6],2310 nM (active)
same,Potency,[7],inactive
same,activation,[9],0.812% (inactive)
same,outcome,[10],inactive
same,outcome,[11],inactive
same,Potency,[12],inactive
same,Potency,[13],inactive
same,Potency,[14],inactive
same,outcome,[15],inactive
same,outcome,[16],inactive
same,Potency,[17],inactive
CC(O)(CS(=O)(=O)c1ccc(F)cc1)C(=O)Nc1ccc(C#N)c(C(F)(F)F)c1 (centres undefined),Potency,[1],inactive
same,Potency,[2],inactive
same,Potency,[18],inactive
same,outcome,[3],inactive
same,Potency,[5],inactive
same,Potency,[6],inactive
same,Potency,[7],inactive
same,Potency,[8],inactive
same,Potency,[19],inactive
same,viability change,[19],-8.54%
same,outcome,[10],inactive
same,Potency,[13],inactive
same,Potency,[14],inactive
same,outcome,[15],inactive
same,outcome,[16],inactive
same,Potency,[17],inactive
CC(=O)[C@H]1CC[C@H]2[C@@H]3CC[C@H]4C[C@H](O)CC[C@]4(C)[C@H]3C(=O)C[C@]12C,Potency,[1],inactive
same,Potency,[2],inactive
same,Potency,[18],inactive
same,outcome,[3],inactive
same,outcome,[4],inactive
same,Potency,[5],inactive
same,Potency,[6],inactive
same,Potency,[7],inactive
same,outcome,[20],inactive
same,Potency,[8],inactive
same,activation,[9],1.5% (inactive)
same,outcome,[10],inactive
same,outcome,[11],inactive
same,Potency,[12],inactive
same,Potency,[13],inactive
same,Potency,[14],inactive
same,outcome,[15],inactive
same,outcome,[16],inactive
same,Potency,[17],inactive
NN=C(N)N,Potency,[1],inactive
same,Potency,[2],inactive
same,Potency,[18],inactive
same,outcome,[3],inactive
same,outcome,[4],inactive
same,Potency,[5],inactive
same,Potency,[6],inactive
same,Potency,[7],inactive
same,outcome,[20],inactive
same,Potency,[8],inactive
same,outcome,[10],inactive
same,outcome,[11],inactive
same,Potency,[12],inactive
same,Potency,[13],inactive
same,Potency,[14],inactive
same,outcome,[15],inactive
same,outcome,[16],inactive
same,Potency,[17],inactive
COc1ccc(C(CN(C)C)C2(O)CCCCC2)cc1 (centres undefined),Potency,[1],inactive
same,Potency,[2],inactive
same,Potency,[18],inactive
same,outcome,[3],inactive
same,Potency,[5],inactive
same,Potency,[6],inactive
same,Potency,[7],inactive
same,outcome,[20],inactive
same,Potency,[8],inactive
same,outcome,[10],inactive
same,Potency,[13],inactive
same,Potency,[14],inactive
same,outcome,[15],inactive
same,outcome,[16],inactive
same,Potency,[17],inactive
c1ccc2c(c1)Nc1ccccc1S2,outcome,[20],inactive
COc1ccc(C(=O)c2c(C)n(CCN3CCOCC3)c3ccccc23)cc1,outcome,[20],inactive
